From ChEMBL document CHEMBL3433997, “St. Jude Leishmania screening dataset” (2016) come the findings set out here.

Assay type in all cases: functional
Assay [1] addresses Solute carrier family 2, facilitated glucose transporter member 1 (Homo sapiens) (UniProt P11166). In words: ST_JUDE_LEISH: Cytotoxicity at 2uM final concentration against transgenic Leishmania Mexicana promastigotes LmGLUT1 that are glucose transport deficient and complemented with the human glucose transporter GLUT1. Activity is measured by DNA content using SYBR green in vitro.

Assay [2] addresses Hexose transporter 1 (Plasmodium falciparum) (UniProt O97467). In words: ST_JUDE_LEISH: Cytotoxicity at 2uM final concentration against transgenic Leishmania Mexicana promastigotes LmPfHT that are glucose transport deficient and complemented with the Plasmodium falciparum hexose transporter. Activity is measured by DNA content using SYBR green in vitro.
For assay [3], the target named is Glucose transporter (Leishmania mexicana) (UniProt O61059). As to the kind of experiment: ST_JUDE_LEISH: Cytotoxicity at 2uM final concentration against transgenic Leishmania Mexicana promastigotes LmGT2 that are glucose transport deficient and complemented with the L. Mexicana glucose transporter 2. Activity is measured by DNA content using SYBR green in vitro.

The structures appear in SMILES notation.

Solute carrier family 2, facilitated glucose transporter member 1 (Homo sapiens), sequence (P11166 whole entry): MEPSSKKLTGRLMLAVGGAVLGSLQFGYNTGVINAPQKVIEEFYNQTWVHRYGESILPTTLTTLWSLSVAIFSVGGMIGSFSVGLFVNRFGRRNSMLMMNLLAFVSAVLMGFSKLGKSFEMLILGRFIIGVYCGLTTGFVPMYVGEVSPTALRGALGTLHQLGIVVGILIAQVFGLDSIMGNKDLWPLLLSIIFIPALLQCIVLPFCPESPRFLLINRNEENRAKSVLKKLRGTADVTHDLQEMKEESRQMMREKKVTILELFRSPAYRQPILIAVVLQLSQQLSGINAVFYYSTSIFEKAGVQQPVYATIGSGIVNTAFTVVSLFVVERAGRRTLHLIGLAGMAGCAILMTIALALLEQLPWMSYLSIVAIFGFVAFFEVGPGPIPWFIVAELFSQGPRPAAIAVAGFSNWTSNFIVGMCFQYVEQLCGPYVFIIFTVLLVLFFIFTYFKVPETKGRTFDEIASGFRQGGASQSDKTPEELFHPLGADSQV

Regarding `COc1ccccc1C(=O)C1CCCN(C(=O)c2ccccc2C(F)(F)F)C1` (stereo unspecified), the values for the inhibition in assay [1], in assay [2] and in assay [3] were -0.79%, -0.77% and 9.65%, respectively.
The matching figures for `CCCc1cc2c3c(N)nc(N)nc3ccc2n1CC`: 6.73%, 8.39% and 4.29%.
As for `COc1ccc(-n2ccnc2SCC(=O)Nc2cc(C)ccc2C)c(OC)c1`, the figures for the inhibition in assay [1], in assay [2] and in assay [3] were 0.44%, 0.63% and 0.53%, respectively.
The corresponding values for `O=c1ccc2ncc(Cl)c3c2n1CC3CN1CCC(NCc2cc3c(cn2)OCCO3)CC1` (stereo unspecified) are 8.8%, 14.5% and 5.05%.
The matching figures for `COc1ccc(-c2cn3c(C(=O)Nc4ccccc4Cl)c(-c4ccccc4)c4c3n2CCCC4)cc1`: 0.33%, 0.92% and -0.58%.
Consider `COc1ccc(-n2c(=O)c3c(n4c(SC(C)C)nnc24)-c2ccccc2CC32CCCCC2)cc1`, for which the inhibition – broadly, the drop in the measured response relative to a control, in per cent – turned out to be 1.32% in assay [1], 1.21% in assay [2] and 0.1% in assay [3].
The corresponding values for `CN1CCCN(Cc2ccc(-c3ccc(NC(=O)c4cccc(Cl)c4)cc3)cc2)CC1` are 0.35%, -1.66% and -0.18%.
As for `O=C(CC(c1ccccc1)c1ccccc1O)N1CCOCC1` (stereo unspecified), the inhibition in assay [1] was 0.4%; in assay [2] it was 1.12%; in assay [3], -0.06%.
On to `CC(C)c1ccc(NC(=O)Nc2ccc(CCNCCCc3ccccc3)cc2)cc1`, for which the inhibition came to 0.62% in assay [1], 0.01% in assay [2] and 0.36% in assay [3].
The matching figures for `O=C(NCc1ccccc1)c1ncn(CCCN2CCC(N3CCCC3)CC2)c1-c1ccc(Cl)c(Cl)c1`: -1.45%, -1.01% and -1.08%.
The corresponding values for `Cc1ccc(O)cc1Nc1ccnc2ccc(-c3csc(CNCCN4CCOCC4)n3)cc12` are 3.28%, 2.25% and 1.59%.
`CN(C)c1ccc(CN2CCC(CNC(=O)c3cc(-c4ccccc4F)cs3)C2)cc1` (stereo unspecified): the results for the inhibition in assay [1], in assay [2] and in assay [3] were 1.96%, 1.98% and 2.12%, respectively.
`Cc1cc(O)c2c3c1C(=O)C=C1C3c3c(c(O)cc(O)c3C(=O)C1(C)C)C2=O` (stereo unspecified): the figures for the inhibition in assay [1], in assay [2] and in assay [3] were -4.69%, -5.26% and -3.43%, respectively.
In the case of `Cc1cccc(CN2CCN(c3ncc(C(=O)NC4CC4)cc3Cl)CC2)c1`, the inhibition in assay [1] came out at 4.67%; in assay [2], 2.14%; in assay [3] it was 2.71%.
The corresponding values for `Cc1nc(N2CCC(C)CC2)c2c3c(sc2n1)CCCC3` are 2.21%, 2.09% and 0.47%.
The matching figures for `O=C1O[C@H](c2ccccc2)[C@H](c2ccccc2)N(C(=O)OCc2ccccc2)[C@H]1Cc1ccccc1C1CCCC1`: 1.05%, 2.14% and 1.27%.
The matching figures for `CC(CN(C)C)C(=O)Nc1cccc(-c2cccc(-c3nc4ccccc4[nH]3)c2)c1` (stereo unspecified): -0.1%, -0.62% and 3.87%.
Take `CCOC(=O)NOC(C(=O)O)c1ccccc1` (stereo unspecified): the inhibition was 2.01% in assay [1], -0.31% in assay [2] and 0.52% in assay [3].
The corresponding values for `CCN(CC)CCNc1cc(C)nc(NC(=N)Nc2ccc(Cl)cc2)n1` are 6%, 6.42% and 5.89%.
The corresponding values for `Fc1ccc2[nH]c(-c3cccc(-c4ccc(CNCC5CCCO5)cc4)c3)nc2c1` (stereo unspecified) are 1.13%, -3.6% and -1.42%.
Take `Cc1cccc2nc(-c3ccc(-c4cccc(CNCCc5ccncc5)c4)cc3)[nH]c12`: the inhibition came to 5.55% in assay [1], 3.23% in assay [2] and 0.92% in assay [3].
The matching figures for `COC(=O)c1cccc(N2CCN(CCCNC(=O)/C(=C/C=C/c3cc4cc(Cl)c(Cl)cc4[nH]3)OC)CC2)c1`: 2.24%, 0.95% and -1.57%.
As to `O=S(=O)(c1ccc(Cl)cc1Cl)N1CCCCC(c2ccc(C(F)(F)F)cc2)=N1`, the values for the inhibition in assay [1], in assay [2] and in assay [3] were 0.38%, 0.43% and 1.07%, respectively.
Consider `Cc1ccc(-c2cc3nc4c(c(NCCCn5ccnc5)n3n2)CCC4)cc1`, for which the inhibition amounted to 2.77% in assay [1], 1.6% in assay [2] and 0.92% in assay [3].
The matching figures for `CC(C)(C)OC(=O)N(Cc1cc(-n2nnnc2C(F)(F)F)ccc1O)[C@H]1CCCN(C(=O)OC(C)(C)C)[C@H]1c1ccccc1`: -0.38%, -2.92% and -3.2%.
In the case of `CCOc1cc(C(=O)NCCc2ccc(Cl)c(Cl)c2)ccc1-c1nc2cc(Cl)ccc2[nH]1`, the inhibition in assay [1] stood at 1.92%; in assay [2], 0.01%; in assay [3], 1.26%.
With `Cc1ccc2c(=NN=Cc3ccc(Cl)cc3)cc(C)[nH]c2c1`, the inhibition was 4.64% in assay [1], 4.7% in assay [2] and 2.66% in assay [3].
The matching figures for `CN(C)C(=O)c1ccc(CN(Cc2cccc(OC(C)(C)C)c2)Cc2ccc3c(c2)OCCO3)cc1`: 0.24%, -0.56% and 1%.
The matching figures for `O=C(NCCN1CCC(c2ccncc2)CC1)c1ccc(Nc2nccc(Nc3ccc(Oc4ccccc4)cc3)n2)cc1`: -0.62%, -0.94% and -1.34%.
As for `O=C(NCCN1CCOCC1)c1ccc(-c2ccc(CNCCCc3ccccc3)cc2)nc1`, the inhibition was -1.5% in assay [1], -3% in assay [2] and -0.47% in assay [3].
As for `O=C(CCc1cccnc1)Nc1cccc(-c2ccc(-c3nc4cc(C(F)(F)F)ccc4[nH]3)s2)c1`, the values for the inhibition in assay [1], in assay [2] and in assay [3] were -0.82%, 1.89% and 2.16%, respectively.
The matching figures for `COc1ccc2nccc(NCC3(O)CCN(CCc4ccc5c(c4)OCCO5)CC3)c2n1`: 4.99%, 4.58% and 0.15%.
The corresponding values for `O=C(C=Cc1ccc(Cl)c(Cl)c1)NCCCCCN1CCC(CCCNC(=O)C2CC2c2ccccc2)CC1` (stereo unspecified) are 1.26%, 0.65% and 1.16%.
The corresponding values for `COc1c(C2CCN(CCCCNC(=O)C=Cc3ccccc3C(F)(F)F)CC2)ccc2c1CCCC2` are -0.06%, -0.81% and -0.49%.
`COc1cc(-n2cnc3cc(-c4ccc(Cl)cc4)sc3c2=O)ccc1OCCN1CCC(c2cccc(NC(C)=O)c2)CC1`: the values for the inhibition in assay [1], in assay [2] and in assay [3] were 6.68%, 3.81% and 3.05%, respectively.
The matching figures for `COc1cccc(NC(=O)NC2CCN(CCCCCNC(=O)/C=C/c3ccc(Cl)c(Cl)c3)CC2)c1`: 0.13%, 0.47% and 3.52%.
The matching figures for `O=C(Nc1ccc(OC(F)(F)F)cc1)NC1CCN(c2ccnc3ccccc23)CC1`: 6.11%, 5.45% and -1.28%.
